Bioassay records (PubChem)
Vaccinia Venus: qHTS for Stage-Specific Inhibitors of Vaccinia Orthopoxvirus: Venus Reporter Primary qHTS. 0.46% of 330,000 active. Vaccinia virus Venus reporter expression, fluorescence. Potency, µM (top dose mostly 36.5 µM), most hits filed as inhibitors; calls by dose curve; tested in A549 cells; note: nearly all actives have a fitted effect of over 30% in size
VACV mCherry inh: qHTS for Stage-Specific Inhibitors of Vaccinia Orthopoxvirus: mCherry Reporter Primary qHTS. Vaccinia virus mCherry reporter infection, fluorescence. Potency, µM (series often up to 36.5 µM), actives largely listed as inhibitors. 0.63% of 310,000 active. AID 720579, 2013; calls by dose curve; tested in A549 cells; note: nearly all actives have a fitted effect of over 35% in size
HCV inh: qHTS Assay for Inhibitors of Hepatitis C Virus (HCV); AID 651820, 2012; Huh7.5.1 HCVcc-Cre infection, luciferase reporter, 44 h; 3.4% of 340,000 active; Potency, µM (doses to about 41.8 µM), actives largely listed as inhibitors; active = well fitted inhibition curve with a large enough effect; inconclusive = small, poorly fitted or top-dose-only effect, or another doubt; inactive = no such curve, though single readings can be large or run the other way
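Infectious HCVcc-Cre (~0.5 moi) was added to cells just after compound, with cells seeded 4 h earlier at 1,000 per well. Luciferase activity after 44 h culture reported infection; substrate was incubated 15 min at room temperature before reading.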
A number is an active result; n = inactive; u = inconclusive; x = not tested or not shown; ! = not confirmed by another sample; [ ] = remark or other dose. Compounds with a hit are over-represented: about 3.3% of the library has one in this group of screens.

SMILES | Vaccinia Venus | VACV mCherry inh | HCV inh
CC(C)NS(=O)(=O)c1ccc(OCC(=O)N2CCN(c3ccccc3F)CC2)cc1 | n | n | x
CCOC(=O)C1=C(O)c2ccccc2C(=O)/C1=C\c1ccc(C)cc1 | n | n | n
COc1ccc(OC)c(/C=C2\C=Cc3ccccc32)c1 | n | n | x
Cc1cn(CC(=O)NCc2ccccn2)c(=O)[nH]c1=O | n | n | n
O=C(COC(=O)C1=Cc2ccccc2OC1)NCc1ccccc1 | n | n | n
COc1ccccc1-c1cc2nc(NCCc3ccc(S(N)(=O)=O)cc3)ccn2n1 | n | n | x
O=C1C=C(N2CCOCC2)c2ccccc2C1=O | 11.2µM | u | u
COc1ccc(CNC(=O)N2CCN(C(=O)c3ccccc3)CC2)cc1 | n | u | n
CCCOc1ccc(-c2nc3c(c(=O)[nH]c(=O)n3Cc3ccccc3)n2CCO)cc1OCC | n | n | u
COc1cccc(NC(=O)Nc2cccn(Cc3ccc(C)cc3)c2=O)c1 | x | x | 11.2µM
COC(=O)c1sccc1NC(=O)c1cccc(F)c1 | n | n | n
CN(C(=O)CCN1C(=O)/C(=C/c2ccc(F)cc2)SC1=S)C1CCS(=O)(=O)C1 (stereo not drawn) | 11µM | u | x
COc1cccc(CN(C)C(=O)CSC(C)C(=O)Nc2cc(C)on2)c1OC (stereo not drawn) | n | n | n
CCCCN(C=O)c1c(CC)nc2ccc(C(=O)N(C)Cc3ccccc3)cn12 | n | n | x
CCCCNC(=O)C(C1CCCCC1)N(CCN(C)C)C(=O)CCCN1C(=O)NC(c2ccc(-c3ccccc3)cc2)C(C(=O)OCc2ccccc2)=C1C (stereo not drawn) | x | x | 10µM
CCCC(=O)N1CCN(c2nc3ccc(Cl)cc3s2)CC1 | x | x | 11µM
COC(=O)c1cc2oc3ccccc3c2n1Cc1cc(C)ccc1C | n | n | x
CCOC(=O)[C@@H](C)N(C(=O)OC(C)(C)C)S(=O)(=O)N(Cc1ccccc1)[C@@H](C(=O)OC)C(C)C | n | n | x
COc1ccc(-c2coc3c(C)c4oc(=O)c(CCC(=O)O)c(C)c4cc23)cc1 | n | n | 2.51µM
O=C(CC1C(=O)NCCN1CC1CCCCC1)NCCc1ccc(F)cc1 (stereo not drawn) | n | u | u
O=C(CCl)NCCCCCCCCCNC(=O)CCl | 5.6µM | 14µM | u
CC(C)(C)C(=O)Cn1c(=N)n(Cc2ccccc2)c2ccccc21 | u | 8.9µM | u
Cc1cc(C(=O)COC(=O)c2ccc(N)c([N+](=O)[O-])c2)c(C)n1Cc1ccc2c(c1)OCO2 | n[7.34 µM] | n[7.34 µM] | 13µM
CSc1nc(N)nc2c1ncn2CC(=O)NCC(c1ccccc1)c1ccccc1 | n | n | u
COc1ccc(CCN2CC(C(=O)NCC(=O)Nc3ccc(F)c(F)c3)CC2=O)cc1OC (stereo not drawn) | n | n | n
SMILES | Vaccinia Venus | VACV mCherry inh | HCV inh
Cc1nc(N)sc1-c1csc(Nc2ncccn2)n1 | n | n | u
CCOC(=O)C1(CCOc2ccccc2)CCN(Cc2cccc(OCCO)c2)CC1 | n | n | n
COc1cccc(CN2C(=O)C(C)N(C(=O)c3c(F)cccc3F)c3ccccc32)c1 (stereo not drawn) | x | x | 10µM
COCCNC(=S)N(CCc1c(C)[nH]c2ccc(C)cc12)Cc1ccco1 | n | n | u
COc1ccc(O)c(/C=N/NC(=S)Nc2cccnc2)c1 | u | 11.2µM | u
COc1ccc(S(=O)(=O)Nc2ccc(S(=O)(=O)N3CCCCC3)cc2)cc1C | x | x | 35µM
Cc1c(NC(=O)COC(=O)COc2ccc(Nc3ccccc3)cc2)c(=O)n(-c2ccccc2)n1C | n | n | n
COc1cccc(/C=C/C(=O)NNC(=O)CCN2CCN(Cc3ccccc3)CC2)c1 | n | u | n
CC1CC(N(C(=O)c2ccco2)c2ccccc2)c2ccccc2N1C(=O)c1ccco1 (stereo not drawn) | x | x | n
CCOC(=O)C1(CCOc2ccccc2)CCN(Cc2ccc(OC)cc2)CC1 | x | x | 13µM
Cc1ccc2c(c1)N(C(=O)CCC(=O)NC1CCCCCC1)CC(C)O2 (stereo not drawn) | n | n | n
CC(C)(C)c1cc(NCc2ccccn2)n2ncc(-c3ccccc3)c2n1 | n[7.34 µM] | n[7.34 µM] | 13µM
O=C(O)CCCC(=O)N1CCN(c2nc(-c3ccccc3Cl)c3cc(Br)ccc3n2)CC1 | x | x | n
COc1ccc2[nH]cc(CCNC(=O)c3ccccc3Cl)c2c1 | n | u | n
O=c1c(Cl)c(Cl)cnn1-c1ccccc1 | x | x | 4µM
OCCNCc1cc(Br)ccc1OCc1ccc(Cl)cc1Cl | u | x | 11µM
CCOc1ccc(CCNC(=O)CN2C(=O)COc3ccc(S(=O)(=O)N(CC)CC)cc32)cc1 | n | n | x
O=S1(=O)CCO[C@H]2CCCC[C@@H]2N1Cc1ccccc1 | n | n | x
c1ccc(-c2nnc(-c3ccccc3)c(-c3c[nH]c4ccccc34)n2)cc1 | n | x | n
COc1ccc(NS(=O)(=O)c2ccc3oc(SCc4ccc(F)cc4)nc3c2)cc1 | u | u | 11µM
N#Cc1c(NC(=O)CCn2cnc3ccccc3c2=O)oc(-c2ccccc2)c1-c1ccccc1 | u | x | 10µM!
CC1=C(C(=O)Nc2cccc(C(=O)NC3CCCCC3C)c2)SCCO1 (stereo not drawn) | n[7.34 µM] | n[7.34 µM] | u
Cc1[nH]c2ccccc2c1/C=C(\C#N)C(=O)NC1CC1 | n | n | u
CN(C)/C=N/C(=S)Nc1ccc(Cl)cc1Cl | n | n | 14.1µM
Cc1nn(C)c(Oc2ccc(Cl)cc2)c1C(=O)Nc1ccc(F)cc1F | x | x | 10µM
SMILES | Vaccinia Venus | VACV mCherry inh | HCV inh
C(=N\Nc1nccc(-c2cccnc2)n1)/c1ccccc1 | x | x | n
CCN(Cc1ccccc1)C(c1ccc(C)cc1)c1nnnn1C(C)(C)CC (stereo not drawn) | n | n | 10µM
COc1ccc(C2=NOC(C(=O)Nc3ccc4c(c3)OCCO4)C2)cc1OC (stereo not drawn) | n | n | n
COc1ccc(NC(=O)c2ccccc2F)cc1Cl | n | n | n
CCC(=O)N1CCc2cc(S(=O)(=O)CCC(=O)N3CCN(c4ccccc4Cl)CC3)ccc21 | n | n | x
CN(C)S(=O)(=O)c1ccc(NC(=O)CSc2ncnc3ccccc23)cc1 | u | u | n
CCCCCCCCCC[n+]1cccc(Br)c1 | u | n | x
CCN(C(=O)C(C)N1C(=O)/C(=C/c2ccco2)SC1=S)C1CCS(=O)(=O)C1 (stereo not drawn) | x | x | 14.1µM
Cc1sc2ncn(CC(=O)Nc3ccc(C(F)(F)F)cc3)c(=O)c2c1S(=O)(=O)N1CCN(C)CC1 | n | n | x
CCSc1nc(C2CC2)cc(-c2ccco2)c1C#N | n | x | u
O=C(CCOc1ccccc1)N(Cc1cccnc1)c1nc2c(Cl)cccc2s1 | u | n | x
Oc1ccc(/C=N/Nc2nc(-c3cccnc3)nc3ccccc23)c(O)c1 | n | u | 11.2µM
O=C(Nc1nc(-c2cccs2)cs1)C1CC(=O)N(c2ccc3c(c2)OCCO3)C1 (stereo not drawn) | n | n | x
